Structures are written as SMILES. A number with no mark means an inactive call. No stated cut-off is given here; in the data, active means inhibition above about 30%; inactive means the rest.

This assay is described as follows: growth suppression of yeast trafficking mutant, preliminary HTS, modulators of trafficking downstream of Golgi apparatus project, 1536-format plate, OD 615 nm (AID 637). The note with it: yeast transport mutant growth, absorbance 615 nm, 18 h; hits give high values.
Usually inhibition stands for the drop in the measured response relative to a control, in per cent. For the compound `CCC1CCCCN1c1nc(-c2ccncc2)nc2ccccc12` (stereo not given), the inhibition is 0.49%.

On to `Cc1nc(NC(=O)c2ccccc2)sc1-c1csc(NCc2ccco2)n1`, for which the inhibition is 9.27%.

As to `COc1ccc(OCCN2C(=O)NC(C)(c3ccc(C)cc3)C2=O)cc1` (stereo not given), the inhibition is -4.03%.

In the case of `Cc1cc(S(=O)(=O)N2CCN(c3ncccn3)CC2)ccc1-n1cnnn1`, the inhibition is -0.73%.

Take `O=C(NCC(=O)N(c1cccnc1)C(C(=O)NC1CCCCC1)c1cccnc1)c1ccco1` (stereo not given): the inhibition was 4.91%.

For `CCOC(=O)Nc1nnc(-c2ccccc2OC)s1`, the inhibition was -4.68%.

Regarding `CCc1nnc(SCc2cn3c(C)cc(C)nc3n2)n1N`, the inhibition is -4.91%.

`CCOc1cc(/C=N/n2cnnc2)cc(Br)c1O`: the inhibition was 8.33%.

Regarding `COc1ccc(Nc2nc(Nc3ccc(OC)cc3)nc(-n3[nH]c(=O)c(C)c3C)n2)cc1`, the inhibition was 16.9%.

With `CC(O)c1cc2c(cc1NC(=O)c1cnn3c1NC(c1ccco1)CC3C(F)(F)F)OCO2` (stereo not given), the inhibition is -1.97%.

For `CC(C)n1nc(C(=O)Nc2nc3ccc(S(C)(=O)=O)cc3s2)c2ccccc2c1=O`, the inhibition was 2.73%.

On to `CC(CC(=O)NCc1ccccc1)C1CCCO1` (stereo not given), for which the inhibition was 4.75%.

As for `CCCCn1cnc2c(c1=O)c1nc3ccccc3nc1n2Cc1ccc2c(c1)OCO2`, the inhibition was -1.82%.

In the case of `COc1ccc(-n2nnnc2SCC(=O)c2ccc(O)c(O)c2)cc1`, the inhibition is -1.45%.

On to `CCN(CC)CCn1c(OC)cc(=O)[nH]c1=O`, for which the inhibition is -0.97%.

On to `O=C(c1ccco1)N1CCN(c2nc(C(F)(F)F)nc3c2nnn3Cc2ccccc2)CC1`, for which the inhibition is -0.16%.

`O=C(O)c1ccc(NC(=O)c2cccs2)cc1`: the inhibition is -4.55%.

Take `NS(=O)(=O)c1cc2c(cc1C(F)(F)F)NCNS2(=O)=O`: the inhibition is 3.33%.

On to `Cc1ccc(CCNC(=O)C2CCC(=O)N2C2CCCC2)cc1` (stereo not given), for which the inhibition is 0%.

Regarding `COc1cccc(NS(=O)(=O)c2ccc3[nH]cc(C(=O)NC4CC4)c(=O)c3c2)c1`, the inhibition is 2.13%.

For `CCn1cc(C(=O)O)c(=O)c2ccc(C)nc21`, the inhibition is -3.83%.

`Cc1nc2ccc(S(=O)(=O)NCC(=O)N3CCc4ccccc4C3)cc2s1`: the inhibition was 3.11%.

For `c1coc(CN2CN=C(Nc3nc4ccccc4s3)NC2)c1`, the inhibition is -4.18%.

As for `COc1cc(NS(=O)(=O)c2ccc(N)cc2)nc(OC)n1`, the inhibition was 3.83%.

Turning to `Cc1ccc2nc3c(cc(C(=O)NCC4CCCO4)n3C)c(=O)n2c1` (stereo not given), the inhibition was 25.2%.

With `COc1ccc2c(c1)c(CC(=O)OCC(=O)O)c(C)n2C(=O)c1ccc(Cl)cc1`, the inhibition is -0.67%.

In the case of `CCCn1cnc2c(cnn2-c2ccc(F)cc2)c1=O`, the inhibition is 0.16%.

For `CCN(CCO)C(=O)CC(c1ccccc1)c1cc(Br)ccc1O` (stereo not given), the inhibition is -3.09%.

In the case of `COc1cc2c(cc1OC)C(/C(C#N)=N\O)=NC(C)(C)C2`, the inhibition is 2%.

As for `O=C(O)COc1cccc(NC(=O)C2CCCO2)c1` (stereo not given), the inhibition is 10.9%.

For `CN1CCN(C(=O)c2ccc3c(=O)n(CCc4ccccc4)c(=S)[nH]c3c2)CC1`, the inhibition is -2.46%.

Regarding `CN(CCNC(=O)c1ccc(N2CCCC2=O)cc1)CCc1ccccc1`, the inhibition was 4.36%.

For the compound `COc1cccc(OCC(=O)Nc2ccccc2C(N)=O)c1`, the inhibition is 1.13%.

In the case of `CN1CC=C2C(C#N)=C(N)C(C#N)(C#N)C(c3cccc(Cl)c3Cl)C2C1` (stereo not given), the inhibition was 2.13%.

Turning to `Cn1c(C(=O)OC(C(=O)NC2CCCC2)c2cccnc2)cc2sccc21` (stereo not given), the inhibition is 2.91%.

On to `Cc1ccc(NC(=O)COC(=O)c2ccn(C)n2)cc1`, for which the inhibition was -1.09%.

Regarding `FC(F)(F)c1ccc(Sc2nnc(-c3cccs3)n2CC2CCCO2)nc1` (stereo not given), the inhibition was 2%.

With `COc1ccc(-n2c(SCC(=O)N3CCCCC3C)nnc2-c2cccnc2)cc1` (stereo not given), the inhibition was 2%.

Regarding `CCOC(=O)c1ccc(N(CC(=O)NC2CCCC2)C(=O)CNC(=O)c2ccco2)cc1`, the inhibition is -2.46%.

With `COC(=O)c1ccccc1NC(=O)C1CCN(S(=O)(=O)c2cc(C)ccc2OC)CC1`, the inhibition is 0.48%.
